The list is not random: actives were taken first. Their share in the collection is about 3.6%.
Sm TGR block: S. mansoni TGR enzyme inhibition; Q962Y6; actives 3% (n = 360,000); Potency, µM (highest dose often 114 µM), actives largely listed as inhibitors; AID 485364; purified TGR, DTNB reduction, TNB absorbance 405 nm; note: nearly all actives have a fitted effect of over 60% in size
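First, TGR (20 nM dispensed) and NADPH were mixed with compound. Second, a 15 min room-temperature incubation followed. Third, further NADPH and then DTNB were added to start the reaction. Finally, TNB absorbance was monitored kinetically.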
AmpC inh no detg: AmpC beta-lactamase inhibition without detergent | actives 0.52% (n = 330,000) | AID 485341 | AmpC nitrocefin hydrolysis, absorbance 480 nm, 0.0001% Triton | P00811 | Potency, µM (series often up to 57.1 µM), most hits filed as inhibitors; note: nearly all actives have a fitted effect of over 20% in size
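20 mM phosphate pH 7.0 + 0.01% (detergent screen) or 0.0001% Triton X-100; 5.3 nM AmpC reagent; cpd preinc 15 min RT; nitrocefin (800 uM stock) to start; A480 q20 s × 4 min; Activity was normalised to no-enzyme and no-compound control wells.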
AmpC detergent: inhibitors of E. coli AmpC beta-lactamase with detergent; AID 485294; actives 0.041% (n = 370,000); Potency, µM (highest dose often 114 µM), usual class: inhibitors; AmpC hydrolysis of nitrocefin, absorbance 480 nm, 0.01% Triton; note: nearly all actives have a fitted effect of over 25% in size
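AmpC (5.3 nM in the dispensed reagent) in 20 mM phosphate pH 7.0 with 0.01% (detergent screen) or 0.0001% Triton X-100 was preincubated with compounds for 15 min at room temperature. Nitrocefin was then added from an 800 uM solution, and hydrolysis was followed at 480 nm.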
FBPA Giardia inh: inhibitors of Giardia lamblia fructose-1,6-bisphosphate aldolase; A8B2U2; purified Giardia FBPA; Potency, µM (highest dose often 59.6 µM), most hits filed as inhibitors; actives 0.71% (n = 290,000); AID 2451; note: nearly all actives have a fitted effect of over 55% in size
Target sequence (A8B2U2 whole entry, looked up): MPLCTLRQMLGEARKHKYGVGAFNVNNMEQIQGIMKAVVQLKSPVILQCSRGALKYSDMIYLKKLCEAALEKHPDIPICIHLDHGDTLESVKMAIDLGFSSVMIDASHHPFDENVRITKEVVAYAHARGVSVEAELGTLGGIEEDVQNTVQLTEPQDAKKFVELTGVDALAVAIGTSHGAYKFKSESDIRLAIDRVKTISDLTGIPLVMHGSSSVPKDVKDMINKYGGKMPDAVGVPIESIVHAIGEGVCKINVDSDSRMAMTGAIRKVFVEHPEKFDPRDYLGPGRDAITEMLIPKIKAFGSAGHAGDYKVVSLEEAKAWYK
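Giardia FBPA (40 nM reagent) was preincubated 10 min at RT with compound (up to 57.5 uM final), then substrate plus GAPDH/TPI/NAD/arsenate coupling system with diaphorase/resazurin was added; resorufin fluorescence (525/598 nm) was read after 20 min.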
A number is an active result; n = inactive; u = inconclusive; x = no result given; [ ] = another dose, or the depositor's remark. Calls come from the whole dose curve; as a rule, active = well fitted curve in the direction sought with a large enough effect; inconclusive = small, poorly fitted or top-dose-only effect, or another doubt; inactive = no such curve, though single readings can be large; an effect the other way counts as inactive or inconclusive.

SMILES	Sm TGR block	AmpC inh no detg	AmpC detergent	FBPA Giardia inh
Cc1ccc(S(=O)(=O)n2ccc(OC(=O)c3cccs3)n2)cc1	6.31µM	n	n	n
O=[N+]([O-])c1ccccc1S(=O)(=O)NCCSCc1ccco1	25.1µM	n	n	x
CCCNC(=O)c1cc2c3ccccc3n(C)c2s1	n	n	n	n
Cc1ccc(C(=O)NC(=S)Nc2ccc(CN3CCOCC3)cc2)cc1	u	n	n	x
COc1ccc(OC)c(NC(=O)COc2ccc3c(c2)CCC3)c1	n	n	n	x
O=C1NN(c2ccccc2)C(=O)/C1=C/c1coc2ccccc2c1=O	n	n	n	n
CCCc1nnc(NC(=O)c2nc(S(=O)(=O)Cc3ccc(C)cc3)ncc2Cl)s1	25µM	n	n	x
CNC(=O)CSc1nnc(-c2ccco2)n1-c1ccccc1OC	79µM	n	n	n
COCCNC(=O)C(=O)N/N=C(\C)CC(=O)Nc1cccnc1	n	n	n	n
CCNc1ncc2nc(-c3ccc(F)cc3)c(=O)n(CCOC)c2n1	x	x	x	n
COc1ccc(OC)c(S(=O)(=O)N2CCN(Cc3nc4ccc(C)cc4o3)CC2)c1	n	x	n	x
Cn1c(C(O)C(O)c2ccccc2)nc2ccccc21 (stereo not given)	n	n	n	n
CN(Cc1ccccc1)C(=O)CCCn1c(=O)c2cccn2c2cccnc21	n	n	n	x
O=[N+]([O-])c1cc(Br)c(Nc2ccccc2)c([N+](=O)[O-])c1	11.2µM	n	n	n
CC1(C)NC(C(=O)O)Cc2c1[nH]c1ccccc21 (stereo not given)	39.8µM	n	u	n
COc1ccc(-n2nnnc2SCC(=O)N2CCOCC2)cc1	n	0.891µM	u	n
CCS(=O)(=O)c1ncc(Cl)c(C(=O)N(Cc2ccccc2)c2ccc(OC)cc2)n1	40µM	x	n	x
O=C1CC(c2ccccc2Cl)c2c(sc3c(=O)[nH]c(CCl)nc23)N1 (stereo not given)	25µM	n	n	n
O=C(c1nc2ccc(Cl)cn2c1CN1CCC(CO)CC1)N1CCc2ccccc2C1	n	n	n	n
Cc1cc(/C=C2\C(=O)NC(=O)N(c3ccc(Cl)cc3)C2=O)c(C)n1-c1cccc(C(=O)O)c1	7.1µM	n	n	n
Cc1cc(O)c(C(c2ccccc2Cl)N2CCN(c3ccccc3)CC2)c(=O)n1Cc1ccco1 (stereo not given)	2.8µM	x	n	x
COc1cccc(-n2cc(C(=O)OCc3ccc(F)c(F)c3)c3ccccc3c2=O)c1	n	x	n	x
CCOc1ccc(C(C)=O)cc1CN1C(=O)c2ccccc2S1(=O)=O	35µM	n	n	x
COC(=O)CN(Cc1ccco1)S(=O)(=O)c1ccccc1	22µM	n	n	n
COc1ccc(-c2noc(COc3cc(C)ccc3C)n2)cc1OC	n	x	n	x
SMILES	Sm TGR block	AmpC inh no detg	AmpC detergent	FBPA Giardia inh
CC(C)(C)c1ccc(-c2nc(O)c(CC(=O)O)s2)cc1	n	n	n	n
Cc1ccc(-n2c3c(cc(C(=O)NC4CCSC4=O)c2=O)C(=O)CCC3)cc1 (stereo not given)	79µM	n	u	n
CCOC(=O)C1CCCN(C(=O)c2cccc(NC(=O)c3nsc4ccccc34)c2)C1 (stereo not given)	n	x	n	x
CCOCCCNC(=O)/C(C#N)=C/c1ccc([N+](=O)[O-])o1	8.9µM	n[11.4 µM]	n	u
CC(CNC(=O)CCS(=O)(=O)c1cc2c(cc1Cl)NC(=O)CO2)c1ccccc1 (stereo not given)	n	n	n	n
C/C(N)=C(/C#N)C(=O)CSc1nc2cc(Cl)ccc2s1	n	u	n	n
COc1ccc2c(c1)C(=O)[C@H](OC(=O)N[C@H]1CCCc3ccccc31)[C@@H](c1ccc(OC)c(Br)c1)O2	x	x	x	n
CC(C)NS(=O)(=O)c1ccc(CCC(=O)NCc2ccncc2)cc1	n	n	n	n
CCCC(NC(=O)CCl)c1ccccc1 (stereo not given)	44.7µM	n	n	n
CCCNS(=O)(=O)c1cccc(C(=O)OCc2cc(=O)oc3cc(OC)ccc23)c1	n	n	n	n
COc1ccccc1N1C(=N)S/C(=C\c2ccc(-c3ccccc3C(=O)O)o2)C1=O	20µM	n	u	n
